BoNT F protease – BoNT/F light chain protease inhibitors, primary screen, biochemical, flow cytometry, MLPCN library | Botulinum neurotoxin type F light chain protease (Clostridium botulinum) | Multiplex microsphere protease cleavage assay | inhibition, % at 10 µM | 360,000 compounds, 0.22% hits; in the data active = inhibition above about 35%, passing the limit was not always enough; inconclusive = no clear call, values can overlap the other calls; also: plate controls were buffer without enzyme for full effect and enzyme alone for no effect
Autofluor counter – counter-screen for toxin protease inhibitors: compound fluorescence | compound autofluorescence counterscreen, microsphere flow cytometry; hits give high values | 360,000 compounds, 3.1% hits | fluorescence intensity (no concentration beside the values); in the data active = fluorescence intensity above about 16000; inconclusive = no clear call, values can overlap the other calls
BoNT A protease – BoNT/A light chain protease inhibitors, primary screen, biochemical, flow cytometry, MLPCN library; Botulinum neurotoxin type A light chain protease (Clostridium botulinum A str. ATCC 3502); multiplex microsphere protease substrate cleavage; inhibition, % at 10 µM; 360,000 compounds, 0.17% hits; AID 588499, 2011; also: plate controls were buffer without enzyme for full effect and enzyme alone for no effect
Anthrax LF prot – Bacillus anthracis LF protease inhibitors, primary screen, biochemical, multiplex microsphere, MLPCN library; Lethal factor (Bacillus anthracis), P15917; multiplex microsphere protease cleavage assay; inhibition, % at 10 µM; 360,000 compounds, 0.12% hits; also: plate controls were buffer without enzyme for full effect and enzyme alone for no effect
Target sequence (P15917 whole entry, looked up): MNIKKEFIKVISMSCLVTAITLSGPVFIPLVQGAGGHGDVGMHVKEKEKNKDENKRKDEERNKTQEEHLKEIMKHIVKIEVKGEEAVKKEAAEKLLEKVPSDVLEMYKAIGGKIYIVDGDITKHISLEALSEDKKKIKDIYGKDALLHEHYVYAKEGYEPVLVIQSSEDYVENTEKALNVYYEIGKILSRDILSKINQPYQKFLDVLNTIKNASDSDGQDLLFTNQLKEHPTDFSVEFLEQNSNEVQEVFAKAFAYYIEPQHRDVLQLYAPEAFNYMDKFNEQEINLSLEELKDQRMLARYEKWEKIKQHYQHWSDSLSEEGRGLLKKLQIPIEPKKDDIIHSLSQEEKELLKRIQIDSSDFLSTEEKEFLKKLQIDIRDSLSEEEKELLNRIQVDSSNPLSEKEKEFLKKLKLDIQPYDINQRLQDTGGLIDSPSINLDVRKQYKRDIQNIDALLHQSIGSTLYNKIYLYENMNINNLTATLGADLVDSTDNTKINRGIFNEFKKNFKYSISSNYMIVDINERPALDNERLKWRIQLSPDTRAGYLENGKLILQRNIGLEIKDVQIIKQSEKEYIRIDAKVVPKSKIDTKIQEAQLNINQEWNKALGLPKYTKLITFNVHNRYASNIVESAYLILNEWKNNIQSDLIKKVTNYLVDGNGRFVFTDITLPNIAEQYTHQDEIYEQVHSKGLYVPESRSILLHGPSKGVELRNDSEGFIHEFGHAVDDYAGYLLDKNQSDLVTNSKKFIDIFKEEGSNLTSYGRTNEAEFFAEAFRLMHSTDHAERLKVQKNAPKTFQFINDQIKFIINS
* hit, by the source's call; u = inconclusive. Sampled rows, rich in hits. Any-hit rate of the full collection: about 3.5%. Rule as the data show it, unless noted: active = inhibition above about 30%; inconclusive = no clear call, values can overlap the other calls; inactive = below that.

SMILES | BoNT F protease | Autofluor counter | BoNT A protease | Anthrax LF prot
CCOC(=O)N1CCN(C(=O)C2CCN(S(=O)(=O)c3c(C)cc(C)cc3C)CC2)CC1 | -5 | 16613* | -2 | 2
CC(=O)c1cccc(N(CC(=O)Nc2ccccc2F)S(C)(=O)=O)c1 | -9 | 3820 | -2 | -10
CNC(=O)C1CC(=O)N(Cc2ccccc2)C(=Nc2ccc(OC)cc2)S1 (centres undefined) | -4 | 23832* | u | -1
CC1CN(C(=O)COC(=O)c2cc(=O)[nH]c3ccccc23)CC(C)O1 (centres undefined) | 6 | 3874 | 0 | 4
CC(C)(C)c1cc(C(=O)NCc2ccco2)ccn1 | -5 | 24501* | -2 | -1
CCn1c(-c2cccnc2Cl)nc2ccccc21 | -1 | 23168* | 1 | 0
COc1ccc(NC(=O)c2cc(-c3cc(F)ccc3OC(C)C)n[nH]2)cc1OC | -6 | 2856 | 0 | -4
O=C(NCCCN1CCOCC1)c1ccc(CS(=O)(=O)c2ccc(Br)cc2)o1 | -4 | 4344 | 0 | -2
Cc1ccccc1NC(=O)/C(=C\c1cccs1)NC(=O)c1ccco1 | -2 | 23554* | -2 | -4
CC(NC(=O)c1ccc(F)cc1)c1nc2ccccc2n1Cc1ccccc1F (centres undefined) | -10 | 26278* | -7 | 0
CCN1C(=O)C(=Cc2ccc(C)s2)C(=O)N(CC)C1=S | 7 | 3018 | 69* | 28
CCC(=O)Nc1cccc(NC(=O)c2ccc(C)c([N+](=O)[O-])c2)c1 | 0 | 10494 | 0 | 0
CCc1nc2c(OCc3ccc(Cl)cc3Cl)cccn2c1N(C)C(C)=O | 1 | 3934 | 0 | -8
COCCNc1nc(Nc2ccc(C#N)cc2)c2sccc2n1 | -2 | 3776 | 0 | -3
CCC(=NNS(=O)(=O)c1ccc(C)cc1)c1ccc(OC)c(C)c1 | 3 | 3889 | 0 | 1
CCN(CC)CC(C)(C)COC(=O)c1oc2ccccc2c1C | 4 | 4160 | -1 | -4
O=C(NC1CCCCC1)c1ccc(S(=O)(=O)N2CCCC2)cc1 | -4 | 16946* | u | -2
CC12CCC(C(NC(=S)NN)C1=O)C2(C)C (centres undefined) | -5 | 3903 | 0 | -4
COC(=O)CCCCC1SCC2NC(=O)NC21O (centres undefined) | 79* | 4177 | 10 | 4
C=CCn1c(SCCOc2ccc(OC)cc2)nnc1C(CO)NC(=O)c1ccc(OC)cc1 (centres undefined) | 24 | 16235* | 17 | -12
COC(=O)CNC(=O)c1cccc(-c2ccc(OC)cc2)c1 | -4 | 2181 | 0 | 0
CC(C)(C)c1cc(NC(=O)c2ccco2)no1 | -2 | 5608 | 1 | 0
CN1CCN(C(=O)CN(Cc2ccc(Cl)cc2)S(C)(=O)=O)CC1 | -3 | 2734 | 0 | -2
Cc1oc2ccc(O)c(CN3CCOCC3)c2c1C(=O)c1ccc(Cl)cc1 | -4 | 23586* | -1 | -1
CC1=C(C)[N+](=O)C2CCCCC2N1[O-] (centres undefined) | -7 | 17133* | u | -5
SMILES | BoNT F protease | Autofluor counter | BoNT A protease | Anthrax LF prot
Cc1nc2c(C(=O)NCc3ccccc3)c[nH]n2c(=O)c1Cl | 7 | 20750* | 5 | -8
COC(=O)Nc1ccc(S(=O)(=O)NCCCCCC(=O)O)cc1 | -2 | 4300 | -1 | -5
CCOc1ccc(CNC(=O)C2CCN(S(=O)(=O)N3CCC(C)CC3)CC2)cc1OC | 0 | 3959 | 0 | -3
Cc1ccc(S(=O)(=O)c2c(N)n(/N=C/c3ccco3)c3nc4ccccc4nc23)cc1C | 0 | 2315 | 1 | -5
Cc1cccc(NC(=O)/C=C/c2cccs2)n1 | -3 | 21452* | -2 | -1
COc1cc(CNc2ncn[nH]2)cc(Br)c1OC | 0 | 23846* | u | -2
FC(F)(F)c1ccc(Sc2nnc(-c3cccs3)n2CC2CCCO2)nc1 (centres undefined) | -4 | 3590 | 0 | 2
O=C(Nc1nc2c(F)cc(F)cc2s1)C1CC1 | -13 | 4996 | -1 | -6
COc1nc(-c2ccccc2)ccc1-c1noc(-c2cccnc2)n1 | -5 | 23960* | -2 | -2
CC1Oc2ccc(C#N)cc2N(Cc2cccc(F)c2)C1=O (centres undefined) | -6 | 3598 | 0 | -2
COc1ccc(OC)c(NS(=O)(=O)c2ccc(Cl)s2)c1 | -4 | 8504 | 1 | 3
S=C(c1ccc(-c2ccc(Cl)cc2)o1)N1CCCCC1 | 2 | 10094 | 1 | -2
COCCOC(=O)c1c(C)oc2ccc(OC(=O)c3cccs3)cc12 | 2 | 22293* | 2 | 3
CCCc1cc(=O)[nH]c(SCc2cccc(C)c2)n1 | -4 | 23596* | u | 0
NC(=O)Cn1nnc(-c2ccc(C(F)(F)F)cc2)n1 | -10 | 21710* | u | -2
CCOc1ccc(NC(=O)CSc2nnc(C34CC5CC(CC(C5)C3)C4)n2C)cc1 | 0 | 17197* | -2 | -1
Clc1ccccc1OCCCCn1ccnc1 | -8 | 11053 | 0 | -3
CC1(C)CC(=O)C=C(c2ccc(COC(=O)C(c3ccccc3)c3ccccc3)cc2)C1=O | -5 | 3379 | 0 | -2
CCOc1ccccc1-c1nc(-c2cc3ccc(C)cc3[nH]c2=O)no1 | 5 | 16326* | 2 | 0
COc1ccc(CCNC(=O)C2CCN(Cc3nc(-c4ccccc4C)oc3C)CC2)cc1OC | -4 | 22311* | -2 | -7
Cn1c(C=O)c(C#Cc2ccccc2)c2ccccc21 | 9 | 3620 | 26 | 19
CCCn1c(-c2ccc(OC)cc2)nc2nc3ccccc3nc21 | 2 | 22319* | 3 | 6
CC(C)NC(=O)C1(C)CCN1Cc1cccc(C#N)c1 (centres undefined) | -2 | 2954 | 0 | -8
CCc1cccc(C)c1NC(=O)c1cccnc1 | u | 3027 | 5 | 31*
CCSCCNC(=O)c1cc(-n2cnnc2)ccc1Cl | 2 | 21120* | u | -10
SMILES | BoNT F protease | Autofluor counter | BoNT A protease | Anthrax LF prot
CCc1cc(C(=O)OC)c(N2C(=O)C3C4C=CC(C4)C3C2=O)s1 (centres undefined) | -3 | 23671* | 0 | -1
CCn1c(SCC(=O)Nc2ccccc2C(=O)OC)nnc1-c1ccc(N)cc1 | -2 | 23878* | 0 | 1
Cn1c(=O)oc2cc(S(=O)(=O)NCCC(=O)NC3CCCc4ccccc43)ccc21 (centres undefined) | -2 | 20326* | -1 | -3
COc1ccccc1-c1ccc(NC2CCCCC2)nn1 | -2 | 23544* | 3 | 7
CN(Cc1ccccc1)C(=O)c1ccccc1NC(=O)c1ccccc1 | 2 | 22709* | 3 | 0
CC(OC(=O)c1ccc2c(c1)OCO2)C(=O)NC1CCCCC1 (centres undefined) | 4 | 4028 | 0 | -7
O=C(NCc1cccnc1)Nc1cccc(Cl)c1 | -6 | 3734 | 0 | 0
Cc1ccc2cc(NC(=O)C3(C)CCN3C(C)C)ccc2n1 (centres undefined) | -5 | 3968 | -1 | 2
CC(C)(CC1(C)NC(=O)NC1=O)OCc1ccccc1 (centres undefined) | -2 | 3806 | 0 | -6
